# Unmarked numbers belong to inactive results. Records with an inconclusive call do not appear. Where a call stands in place of a potency, no number is given. The source made the active and inactive calls. Unless noted, the call rests on the fitted dose curve; in most records, active means well fitted curve in the direction sought with a large enough effect in the repeat runs; inconclusive means weak or mixed curves; inactive means no such curve, though single readings can be large; an effect the other way counts as inactive or inconclusive.
# Columns and labels:
# [1] = qHTS assay for small molecules that induce genotoxicity in human embryonic kidney cells expressing luciferase-tagged ATAD5 (AID 651632); further: nearly all actives have a fitted effect of over 15% in size
# Procedure, shortened: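 HEK293T cells carrying a luciferase reporter tagged to ATAD5 were exposed to compound or DMSO vehicle for 16 hr at 37C, 5% CO2. Amplite was added, and after 30 min at room temperature luciferase activity was read as a marker of ATAD5 induction.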
# [2] = qHTS assay for small molecule agonists of the p53 signaling pathway - cell viability (AID 651633; calls by dose curve;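 further: p53RE-bla HCT reporter cells with a stable beta-lactamase p53 reporter; series mostly up to about 83 µM; nearly all actives have a fitted effect of over 30% in size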)
# Procedure, shortened: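 p53RE-bla cells, seeded at 4,000 per well and rested 5 h at 37 C/5% CO2, received compounds in DMSO for 16 h at 37 C. CellTiter-Glo was then added, and luminescence was read after 30 min at room temperature to gauge cytotoxicity.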
# [3] = qHTS assay for small molecules that induce genotoxicity in human embryonic kidney cells expressing luciferase-tagged ATAD5 - cell viability (AID 651634; calls by dose curve; further: nearly all actives have a fitted effect of over 25% in size)
# Procedure, shortened: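 HEK293T cells expressing luciferase-tagged ATAD5 were exposed to compound or DMSO for 15.5 hr at 37C, 5% CO2. Viability was then read as live-cell protease activity by CellTiter-Fluor fluorescence after 30 min at 37C.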
# [4] = qHTS assay for small molecule disruptors of the mitochondrial membrane potential - cell viability (AID 720634; calls by dose curve;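 further: human HepG2 liver cancer cells; series mostly up to about 83 µM; nearly all actives have a fitted effect of over 20% in size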)
# Procedure, shortened: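 HepG2 cells seeded overnight at 37 C, then exposed to compound or DMSO for 1 hr at 37 C, 5% CO2. m-MPI dye added, then CellTiter-Glo for 30 min at room temperature; viability read as ATP luminescence.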
# [5] = qHTS assay for small molecule disruptors of the mitochondrial membrane potential (AID 720635); further: potency means the concentration at half of the fitted maximal effect
# Procedure, shortened: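 HepG2 cells (2,000/well) attached overnight at 37C, then took compound for 1 hr at 37C, 5% CO2. Mito-MPS dye was added for 30 min; fluorescence was read at 490/535 nm (monomers) and 540/590 nm (aggregates).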
# [6] = qHTS assay to test for compound auto fluorescence at 535 nm (green) in HepG2 cells (AID 720675)
# [7] = qHTS assay to test for compound auto fluorescence at 460 nm (blue) in HEK293 cells (AID 720678)
# Procedure, shortened: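 Blue read-out at excitation 405 nm and emission 460 nm follows overnight compound exposure of HEK293 cells at 37C in 5% CO2. Activity is given as auto fluorescence equivalency to triamterene.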
# [8] = qHTS assay to test for compound auto fluorescence at 590 nm (red) in HEK293 cells (AID 720679)
# Procedure, shortened: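 Red channel, Ex/Em 540/590nm; signal expressed as equivalency to Rose Bengal sodium. HEK293, 2,000 cells/well, 10% dialyzed FBS; 23 nL compound pinned after 4-5 hr attachment; overnight 37C/5% CO2 before reading.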
# [9] = qHTS assay to test for compound auto fluorescence at 460 nm (blue) in HEK293 cell free culture (AID 720681)
# Procedure, shortened: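 Test compounds were pinned into cell-free culture medium (DMEM with 10% FBS) and fluorescence was read directly at Ex/Em 405/460 nm. Signals were expressed as fluorescence equivalents of triamterene, with DMSO vehicle as control.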
# [10] = qHTS assay to test for compound auto fluorescence at 535 nm (green) in HEK293 cell free culture (AID 720682)
# Procedure, shortened: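 Green-channel intensity (Ex/Em 485/535 nm) was recorded from compound-treated wells containing only DMEM with 10% FBS. Fluorescein provided the equivalency standard.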
# [11] = qHTS assay to test for compound auto fluorescence at 590 nm (red) in HEK293 cell free culture (AID 720683)
# Procedure, shortened: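 Tox21 10K library compounds were pinned into cell-free DMEM with 10% FBS and fluorescence was read at excitation 540 nm. Activity is expressed as Rose Bengal sodium equivalency.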
# [12] = qHTS assay to test for compound auto fluorescence at 590 nm (red) in HepG2 cell free culture (AID 720684)
# Procedure, shortened: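 Red fluorescence (540 nm excitation, 590 nm emission) was measured after compound transfer into cell-free MEM supplemented with 10% FBS. Values are equivalencies against Rose Bengal sodium.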
# [13] = qHTS assay to test for compound auto fluorescence at 460 nm (blue) in HepG2 cell free culture (AID 720685)
# Procedure, shortened: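 Compound (23 nL) or DMSO pinned into cell-free MEM with 10% FBS; blue fluorescence read at 405/460 nm excitation/emission, expressed as auto-fluorescence equivalency to triamterene.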
# [14] = qHTS assay to test for compound auto fluorescence at 535 nm (green) in HepG2 cell free culture (AID 720686)
# [15] = qHTS assay to test for compound auto fluorescence at 460 nm (blue) in HepG2 cells (AID 720687)
# Procedure, shortened: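 Cells (2,000/well in MEM with 10% FBS) attached overnight at 37 C, then were exposed to compound or DMSO for 1 hr at 37 C, 5% CO2. Fluorescence read at Ex/Em 405/460 nm, expressed as triamterene-equivalent signal.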
# [16] = molecular target: Glucocorticoid receptor (Homo sapiens) (UniProt P04150); experiment: qHTS assay to identify small molecule agonists of the glucocorticoid receptor (GR) signaling pathway (AID 720691; active means well fitted activation curve with a large enough effect in the signal ratio in the repeat runs, not every such curve was filed as active; the % refers to the signal ratio; further: potency means the concentration at half of the fitted maximal effect)
# Sequence of Glucocorticoid receptor (Homo sapiens) (P04150 whole entry, looked up): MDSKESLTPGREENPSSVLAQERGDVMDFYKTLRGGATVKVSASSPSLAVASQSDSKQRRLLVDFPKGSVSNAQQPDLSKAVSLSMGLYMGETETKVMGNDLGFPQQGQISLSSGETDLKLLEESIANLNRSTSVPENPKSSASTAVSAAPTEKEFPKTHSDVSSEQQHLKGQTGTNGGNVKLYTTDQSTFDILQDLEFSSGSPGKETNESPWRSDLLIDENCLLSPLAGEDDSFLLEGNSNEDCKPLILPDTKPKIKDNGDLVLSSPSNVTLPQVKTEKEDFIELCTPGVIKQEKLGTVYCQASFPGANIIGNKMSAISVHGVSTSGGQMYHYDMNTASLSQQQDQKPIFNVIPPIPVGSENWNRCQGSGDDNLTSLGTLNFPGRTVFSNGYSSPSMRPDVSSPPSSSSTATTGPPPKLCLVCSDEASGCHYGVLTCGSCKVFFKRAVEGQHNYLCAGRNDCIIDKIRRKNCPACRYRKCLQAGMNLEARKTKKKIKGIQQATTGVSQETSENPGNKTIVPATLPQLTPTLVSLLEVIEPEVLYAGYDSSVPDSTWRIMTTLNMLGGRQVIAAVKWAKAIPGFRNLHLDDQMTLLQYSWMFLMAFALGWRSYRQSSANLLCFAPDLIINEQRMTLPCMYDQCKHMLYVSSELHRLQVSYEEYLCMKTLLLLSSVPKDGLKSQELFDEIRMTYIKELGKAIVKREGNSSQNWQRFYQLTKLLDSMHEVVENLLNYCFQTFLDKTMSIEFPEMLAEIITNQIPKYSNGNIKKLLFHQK
# Procedure, shortened: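 GR-bla HeLa cells (beta-lactamase reporter under glucocorticoid response element) were plated 4 h at 37 C/5% CO2, given compounds in DMSO, and incubated 18 h at 37 C. LiveBLAzer B/G FRET substrate was added for 2 h at room temperature, then fluorescence intensity read.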
# [17] = molecular target: Glucocorticoid receptor (Homo sapiens) (UniProt P04150); experiment: qHTS assay to identify small molecule antagonists of the glucocorticoid receptor (GR) signaling pathway (AID 720692; active means well fitted inhibition curve with a large enough effect in the signal ratio in the repeat runs, not every such curve was filed as active; the % refers to the signal ratio; further: potency means the concentration at half of the fitted maximal effect)
# Procedure, shortened: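 GR-bla HeLa cells (beta-lactamase reporter under glucocorticoid response element) were pre-plated 4 h at 37 C, treated with compounds plus 5 nM dexamethasone (final) for 18 h, then read by LiveBLAzer B/G FRET fluorescence after 2 h.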
# [18] = qHTS assay to test for compound auto fluorescence at 590 nm (red) in HepG2 cells (AID 720674)
# Procedure, shortened: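 Rose Bengal sodium served as the red fluorophore standard. HepG2 monolayers (overnight attachment, MEM with 10% FBS) were exposed to test compounds for 1 hr at 37 C and read at Ex 540/Em 590 nm.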
# [19] = qHTS assay to test for compound auto fluorescence at 535 nm (green) in HEK293 cells (AID 720680)
structure (smiles),measurement,setting,value
CC1CN(c2cc3c(cc2F)c(=O)c(C(=O)O)cn3-c2ccc(F)cc2F)CCN1 (configuration not stated),Potency,[1],inactive
same,Potency,[2],inactive
same,Potency,[3],inactive
same,Potency,[4],inactive
same,Potency,[5],inactive
same,outcome,[6],inactive
same,Potency,[7],inactive
same,outcome,[8],inactive
same,Potency,[9],inactive
same,outcome,[10],inactive
same,outcome,[11],inactive
same,outcome,[12],inactive
same,Potency,[13],inactive
same,outcome,[14],inactive
same,Potency,[15],inactive
same,Potency,[16],inactive
same,Potency,[17],inactive
COC(OC)(C(=O)c1ccccc1)c1ccccc1,Potency,[1],inactive
same,Potency,[2],inactive
same,Potency,[3],inactive
same,outcome,[18],inactive
same,outcome,[6],inactive
same,Potency,[7],inactive
same,outcome,[8],inactive
same,outcome,[19],inactive
same,Potency,[9],inactive
same,outcome,[10],inactive
same,outcome,[11],inactive
same,outcome,[12],inactive
same,Potency,[13],inactive
same,outcome,[14],inactive
same,Potency,[15],inactive
same,Potency,[16],inactive
same,Potency,[17],inactive
CO[Si](C)(OC)OC,Potency,[1],inactive
same,Potency,[2],inactive
same,Potency,[3],inactive
same,Potency,[4],inactive
same,outcome,[18],inactive
same,outcome,[6],inactive
same,Potency,[7],inactive
same,outcome,[8],inactive
same,Potency,[9],inactive
same,outcome,[10],inactive
same,outcome,[11],inactive
same,outcome,[12],inactive
same,Potency,[13],inactive
same,outcome,[14],inactive
same,Potency,[15],inactive
same,Potency,[16],inactive
same,Potency,[17],inactive
O=C(c1ccc(O)cc1)c1ccc(Cl)cc1,Potency,[1],inactive
same,Potency,[2],inactive
same,Potency,[3],inactive
same,Potency,[5],15.7 µM (active)
same,outcome,[6],inactive
same,Potency,[7],inactive
same,outcome,[8],inactive
same,outcome,[19],inactive
same,Potency,[9],inactive
same,outcome,[10],inactive
same,outcome,[11],inactive
same,outcome,[12],inactive
same,Potency,[13],inactive
same,outcome,[14],inactive
same,Potency,[15],inactive
same,Potency,[16],inactive
NC(=O)N(O)[C@@H]1C=C[C@H](Oc2cccc(Oc3ccc(F)cc3)c2)C1,Potency,[1],inactive
same,Potency,[2],inactive
same,Potency,[3],inactive
same,outcome,[18],inactive
same,outcome,[6],inactive
same,Potency,[7],inactive
same,outcome,[8],inactive
same,Potency,[9],inactive
same,outcome,[10],inactive
same,outcome,[11],inactive
same,outcome,[12],inactive
same,Potency,[13],inactive
same,outcome,[14],inactive
same,Potency,[15],inactive
same,Potency,[16],inactive
C=CC(=C)CCCC(C)(C)OC(C)=O,Potency,[1],inactive
same,Potency,[2],inactive
same,Potency,[3],inactive
same,Potency,[4],inactive
same,outcome,[18],inactive
same,outcome,[6],inactive
same,Potency,[7],inactive
same,outcome,[8],inactive
same,outcome,[19],inactive
same,Potency,[9],inactive
same,outcome,[10],inactive
same,outcome,[11],inactive
same,outcome,[12],inactive
same,Potency,[13],inactive
same,outcome,[14],inactive
same,Potency,[15],inactive
same,Potency,[16],inactive
same,Potency,[17],inactive
CC(N)CN (configuration not stated),Potency,[1],inactive
same,Potency,[2],inactive
same,Potency,[3],inactive
same,outcome,[18],inactive
same,outcome,[6],inactive
same,Potency,[7],inactive
same,outcome,[8],inactive
same,outcome,[19],inactive
same,Potency,[9],inactive
same,outcome,[10],inactive
same,outcome,[11],inactive
same,outcome,[12],inactive
same,Potency,[13],inactive
same,outcome,[14],inactive
same,Potency,[15],inactive
same,Potency,[16],inactive
same,Potency,[17],inactive
C=CC(=O)NCOCC(C)C,Potency,[1],inactive
same,Potency,[2],inactive
same,Potency,[4],inactive
same,Potency,[5],inactive
same,outcome,[18],inactive
same,outcome,[6],inactive
same,Potency,[7],inactive
same,outcome,[8],inactive
same,outcome,[19],inactive
same,Potency,[9],inactive
same,outcome,[10],inactive
same,outcome,[11],inactive
same,outcome,[12],inactive
same,Potency,[13],inactive
same,outcome,[14],inactive
same,Potency,[15],inactive
CCCCC(CC)C(=O)OCCOCCOCCOCCOC(=O)C(CC)CCCC (configuration not stated),Potency,[1],inactive
same,Potency,[2],inactive
same,Potency,[3],inactive
same,Potency,[4],inactive
same,outcome,[18],inactive
same,outcome,[6],inactive
same,Potency,[7],inactive
same,outcome,[8],inactive
same,Potency,[9],inactive
same,outcome,[10],inactive
same,outcome,[11],inactive
same,outcome,[12],inactive
same,Potency,[13],inactive
same,outcome,[14],inactive
same,Potency,[15],inactive
same,Potency,[16],inactive
same,Potency,[17],inactive
CC1=NN(c2ccc(C(=O)O)cc2)C(=O)C1,Potency,[1],inactive
same,Potency,[2],inactive
same,Potency,[4],inactive
same,Potency,[5],inactive
same,outcome,[18],inactive
same,outcome,[6],inactive
same,Potency,[7],inactive
same,outcome,[8],inactive
same,outcome,[19],inactive
same,Potency,[9],inactive
same,outcome,[10],inactive
same,outcome,[11],inactive
same,outcome,[12],inactive
same,Potency,[13],inactive
same,outcome,[14],inactive
same,Potency,[15],inactive
O=c1[nH]c2ccc(S(=O)CCN3CCC(Cc4ccc(F)cc4)CC3)cc2o1 (configuration not stated),Potency,[1],inactive
same,Potency,[2],inactive
same,Potency,[3],inactive
same,Potency,[4],inactive
same,outcome,[18],inactive
same,outcome,[6],inactive
same,Potency,[7],inactive
same,outcome,[19],inactive
same,Potency,[9],inactive
same,outcome,[10],inactive
same,outcome,[11],inactive
same,outcome,[12],inactive
same,Potency,[13],inactive
same,outcome,[14],inactive
same,Potency,[15],inactive
same,Potency,[16],inactive
same,Potency,[17],inactive
CC(=O)[C@H]1CC[C@H]2[C@@H]3C=CC4=CC(=O)CC[C@@]4(C)[C@@H]3CC[C@]12C,Potency,[1],inactive
same,Potency,[2],inactive
same,Potency,[3],inactive
same,Potency,[4],inactive
same,"fluorescence, relative to Rose Bengal",[18],-0.279% [at 18.6 µM]
same,"fluorescence, % of fluorescein control",[6],-0.0643% [at 18.6 µM]
same,"fluorescence, % of triamterene",[7],-0.137% [at 18.6 µM]
same,"fluorescence, % of fluorescent control",[8],-0.3% [at 18.6 µM]
same,"fluorescence, % of fluorescein",[19],-0.274% [at 18.6 µM]
same,"fluorescence, % of fluorescent control",[9],-0.214% [at 18.6 µM]
same,activity change,[10],-0.278% [at 18.6 µM]
same,"fluorescence, % of fluorescent control",[11],-0.0895% [at 18.6 µM]
same,"fluorescence, % of Rose Bengal",[12],-0.458% [at 18.6 µM]
same,"fluorescence, % of fluorescent control",[13],-0.0065% [at 18.6 µM]
same,"fluorescence, % of fluorescein control",[14],-0.0891% [at 18.6 µM]
same,"fluorescence, % of fluorescent control",[15],0.0499% [at 18.6 µM]
same,Potency,[16],0.0007 µM (active)
same,Potency,[17],1.82 µM (active)
O=Cc1c(Cl)cccc1Cl,Potency,[1],inactive
same,Potency,[2],inactive
same,Potency,[3],inactive
same,Potency,[4],inactive
same,outcome,[18],inactive
same,outcome,[6],inactive
same,Potency,[7],inactive
same,outcome,[8],inactive
same,outcome,[19],inactive
same,Potency,[9],inactive
same,outcome,[10],inactive
same,outcome,[11],inactive
same,outcome,[12],inactive
same,Potency,[13],inactive
same,outcome,[14],inactive
same,Potency,[15],inactive
same,Potency,[16],inactive
same,Potency,[17],inactive
Oc1cc(O)c(Cl)cc1Cl,Potency,[1],inactive
same,Potency,[2],inactive
same,Potency,[3],inactive
same,Potency,[5],7.03 µM (active)
same,outcome,[18],inactive
same,outcome,[6],inactive
same,Potency,[7],inactive
same,outcome,[8],inactive
same,outcome,[19],inactive
same,Potency,[9],inactive
same,outcome,[10],inactive
same,outcome,[11],inactive
same,outcome,[12],inactive
same,Potency,[13],inactive
same,outcome,[14],inactive
same,Potency,[15],inactive
same,Potency,[16],inactive
same,Potency,[17],inactive
